Experiment [1] is described as follows: qHTS assay to test for compound auto fluorescence at 535 nm (green) in HEK293 cells (AID 720680). (In qHTS, concentration-response curves come from the screen itself.)
Experiment [2] is described as follows: qHTS assay to test for compound auto fluorescence at 535 nm (green) in HEK293 cell free culture (AID 720682). The gist of the method: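 Fluorescein serves as the green reference fluorophore; each compound's intrinsic emission at 535 nm (excitation 485 nm) is reported as an equivalent amount of that dye, measured in serum-containing DMEM without cells.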
Experiment [3] can be described thus: qHTS assay to test for compound auto fluorescence at 590 nm (red) in HepG2 cell free culture (AID 720684). The gist of the method:
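Compounds are added to culture medium (MEM, 10% FBS) lacking cells, then fluorescence is read at excitation 540 nm, emission 590 nm, with Rose Bengal sodium as the equivalency standard.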

The nature of experiment [4]: qHTS assay to test for compound auto fluorescence at 460 nm (blue) in HepG2 cell free culture (AID 720685). The gist of the method: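 Compound (23 nL) or DMSO pinned into cell-free MEM with 10% FBS; blue fluorescence read at 405/460 nm excitation/emission, expressed as auto-fluorescence equivalency to triamterene.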
A short description of experiment [5]: qHTS assay to test for compound auto fluorescence at 535 nm (green) in HepG2 cell free culture (AID 720686).
Experiment [6] in a line: qHTS assay to test for compound auto fluorescence at 460 nm (blue) in HepG2 cells (AID 720687). Put shortly:
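HepG2 cells in MEM with 10% FBS, attached overnight at 37 C, were exposed to compound or DMSO for 1 hr at 37 C, 5% CO2. Blue fluorescence was read at 405/460 nm, with triamterene as reference fluorophore.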

Experiment [7] concerns the target Glucocorticoid receptor (Homo sapiens) (UniProt P04150). Kind of experiment: qHTS assay to identify small molecule agonists of the glucocorticoid receptor (GR) signaling pathway (AID 720691; active = well fitted activation curve with a large enough effect in the signal ratio in the repeat runs, not every such curve was filed as active; the % refers to the signal ratio). The gist of the method:
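Fluorescence intensity from LiveBLAzer B/G FRET substrate (2 h, room temperature) reports beta-lactamase expression driven by the glucocorticoid response element in GR-bla HeLa cells after 18 h compound exposure at 37 C.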

Experiment [8] shares this target. In words: qHTS assay to identify small molecule antagonists of the glucocorticoid receptor (GR) signaling pathway (AID 720692; active = well fitted inhibition curve with a large enough effect in the signal ratio in the repeat runs, not every such curve was filed as active; the % refers to the signal ratio). The gist of the method:
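HeLa GR-bla cells; cmpd + dex 5 nM final, 18 h 37 C; LiveBLAzer B/G FRET substrate 2 h RT; fluorescence intensity read. Antagonist mode, qHTS.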

The nature of experiment [9]: qHTS assay to identify small molecule antagonists of the glucocorticoid receptor (GR) signaling pathway - cell viability counter screen (AID 720693). Note: nearly all actives have a fitted effect of over 55% in size.
Experiment [10] in a line: qHTS assay for identifying genotoxic compounds that show differential cytotoxicity against isogenic chicken DT40 cell lines with known DNA damage response pathways - wild type cell line (AID 743012). Note: nearly all actives have a fitted effect of over 60% in size. Note: potency is the fitted concentration of half-maximal effect. Put shortly:
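Wild type DT40, 300 cells/well, ~0.5 h settle at 37 C/5% CO2; compounds in DMSO added by pintool; 40 h at 37 C/5% CO2; CellTiter-Glo, 30 min RT; luminescence.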

A short description of experiment [11]: qHTS assay for identifying genotoxic compounds that show differential cytotoxicity against isogenic chicken DT40 cell lines with known DNA damage response pathways - Rev3 mutant cell line (AID 743014). Note: nearly all actives have a fitted effect of over 55% in size. Note: potency is the fitted concentration of half-maximal effect.
The nature of experiment [12]: qHTS assay for identifying genotoxic compounds that show differential cytotoxicity against isogenic chicken DT40 cell lines with known DNA damage response pathways - Rad54/Ku70 mutant cell line (AID 743015). Note: nearly all actives have a fitted effect of over 60% in size. Note: potency is the fitted concentration of half-maximal effect.
Experiment [13] in a line: qHTS assay to identify small molecule antagonists of the androgen receptor (AR) signaling pathway - cell viability counter screen (AID 743033; note: nearly all actives have a fitted effect of over 45% in size).
A short description of experiment [14]: qHTS assay to identify small molecule antagonists of the androgen receptor (AR) signaling pathway using the MDA cell line - cell viability counter screen (AID 743041; note: nearly all actives have a fitted effect of over 45% in size). The gist of the method:
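Same-well cytotoxicity was assessed by CellTiter-Fluor in MDA-kb2 AR-luc cells after 16 h of compound treatment under R1881 agonism.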

Experiment [15] can be described thus: qHTS assay to test for compound auto fluorescence at 590 nm (red) in HEK293 cell free culture (AID 720683). Put shortly:
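Cell-free wells of DMEM with 10% FBS received compound, and intrinsic fluorescence was read at excitation/emission 540/590 nm. Values expressed as equivalence to Rose Bengal sodium.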

Experiment [16] addresses Androgen receptor (Homo sapiens) (UniProt P10275). Kind of experiment: qHTS assay to identify small molecule agonists of the androgen receptor (AR) signaling pathway (AID 743036; active = well fitted activation curve with a large enough effect in the signal ratio in the repeat runs, with a control signal flat, not every such curve was filed as active; the % refers to the signal ratio). Put shortly:
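Fluorescence from a beta-lactamase FRET substrate served as read-out in AR-UAS-bla GripTite HEK293 cells. Cells were treated with DMSO-dissolved compounds for 16 h at 37C, then with LiveBLAzer B/G substrate for 2 h at room temperature.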

For experiment [17] the target is unchanged. Kind of experiment: qHTS assay to identify small molecule agonists of the androgen receptor (AR) signaling pathway using the MDA cell line (AID 743040; note: nearly all actives have a fitted effect of over 20% in size; note: potency is the fitted concentration of half-maximal effect). Put shortly: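 Human breast carcinoma MDA-kb2 reporter cells (MMTV-luc, AR/GR elements) were treated for 16 h at 37C in 0% CO2 following a 5 h settling period. Signal was quantified by ONE-Glo luminescence.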

For experiment [18] the target is unchanged. Kind of experiment: qHTS assay to identify small molecule antagonists of the androgen receptor (AR) signaling pathway using the MDA cell line (AID 743042; note: nearly all actives have a fitted effect of over 55% in size). Put shortly: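 MDA-kb2 breast carcinoma cells carrying MMTV-luciferase (AR/GR responsive) were co-treated with compounds and the agonist R1881 for 16 h at 37C. Inhibition read as ONE-Glo luminescence; CellTiter-Fluor fluorescence measured in parallel for cytotoxicity.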

The target is the same in experiment [19]. In words: qHTS assay to identify small molecule antagonists of the androgen receptor (AR) signaling pathway (AID 743035; active = well fitted inhibition curve with a large enough effect in the signal ratio in the repeat runs, not every such curve was filed as active; the % refers to the signal ratio). Put shortly: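 Fluorescence from a beta-lactamase FRET substrate (LiveBLAzer B/G, 2 h, room temperature) measured inhibition of R1881-stimulated signaling in GeneBLAzer AR-UAS-bla HEK293 cells exposed to compound for 16 h at 37C.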

Values without a mark were called inactive. Inconclusive results are not listed. The source made the active and inactive calls. Unless noted, calls come from the whole dose curve; as a rule, active = well fitted curve in the direction sought with a large enough effect in the repeat runs; inconclusive = weak or mixed curves; inactive = no such curve, though single readings can be large; an effect the other way counts as inactive or inconclusive.
% is set by controls: 0 for no effect and ±100 for the full control effect.

Androgen receptor (Homo sapiens), sequence (P10275 whole entry, looked up): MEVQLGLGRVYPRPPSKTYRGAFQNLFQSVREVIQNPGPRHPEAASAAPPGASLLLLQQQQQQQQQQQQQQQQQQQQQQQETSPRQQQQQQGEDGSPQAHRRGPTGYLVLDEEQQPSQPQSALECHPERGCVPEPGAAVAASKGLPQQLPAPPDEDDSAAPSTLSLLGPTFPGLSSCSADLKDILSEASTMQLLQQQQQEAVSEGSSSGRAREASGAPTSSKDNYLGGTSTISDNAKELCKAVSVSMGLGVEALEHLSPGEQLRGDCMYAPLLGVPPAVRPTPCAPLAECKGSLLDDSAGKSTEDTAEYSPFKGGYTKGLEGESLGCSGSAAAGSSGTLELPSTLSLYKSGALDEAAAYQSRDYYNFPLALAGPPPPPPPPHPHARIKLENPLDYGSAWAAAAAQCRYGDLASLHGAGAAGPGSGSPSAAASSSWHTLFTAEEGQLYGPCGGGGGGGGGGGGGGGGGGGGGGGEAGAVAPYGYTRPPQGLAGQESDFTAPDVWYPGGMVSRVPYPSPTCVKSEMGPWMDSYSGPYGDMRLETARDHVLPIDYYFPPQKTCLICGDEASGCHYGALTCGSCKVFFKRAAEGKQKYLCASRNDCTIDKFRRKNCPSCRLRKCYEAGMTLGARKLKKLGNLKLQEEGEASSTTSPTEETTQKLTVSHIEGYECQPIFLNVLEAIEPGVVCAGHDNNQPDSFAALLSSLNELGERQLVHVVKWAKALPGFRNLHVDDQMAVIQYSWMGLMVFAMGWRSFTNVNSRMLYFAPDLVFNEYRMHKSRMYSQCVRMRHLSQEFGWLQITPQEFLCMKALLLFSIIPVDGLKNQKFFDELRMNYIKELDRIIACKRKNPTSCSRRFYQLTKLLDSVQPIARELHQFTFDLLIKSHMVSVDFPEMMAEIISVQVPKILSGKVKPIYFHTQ
Glucocorticoid receptor (Homo sapiens), sequence (P04150 whole entry, looked up): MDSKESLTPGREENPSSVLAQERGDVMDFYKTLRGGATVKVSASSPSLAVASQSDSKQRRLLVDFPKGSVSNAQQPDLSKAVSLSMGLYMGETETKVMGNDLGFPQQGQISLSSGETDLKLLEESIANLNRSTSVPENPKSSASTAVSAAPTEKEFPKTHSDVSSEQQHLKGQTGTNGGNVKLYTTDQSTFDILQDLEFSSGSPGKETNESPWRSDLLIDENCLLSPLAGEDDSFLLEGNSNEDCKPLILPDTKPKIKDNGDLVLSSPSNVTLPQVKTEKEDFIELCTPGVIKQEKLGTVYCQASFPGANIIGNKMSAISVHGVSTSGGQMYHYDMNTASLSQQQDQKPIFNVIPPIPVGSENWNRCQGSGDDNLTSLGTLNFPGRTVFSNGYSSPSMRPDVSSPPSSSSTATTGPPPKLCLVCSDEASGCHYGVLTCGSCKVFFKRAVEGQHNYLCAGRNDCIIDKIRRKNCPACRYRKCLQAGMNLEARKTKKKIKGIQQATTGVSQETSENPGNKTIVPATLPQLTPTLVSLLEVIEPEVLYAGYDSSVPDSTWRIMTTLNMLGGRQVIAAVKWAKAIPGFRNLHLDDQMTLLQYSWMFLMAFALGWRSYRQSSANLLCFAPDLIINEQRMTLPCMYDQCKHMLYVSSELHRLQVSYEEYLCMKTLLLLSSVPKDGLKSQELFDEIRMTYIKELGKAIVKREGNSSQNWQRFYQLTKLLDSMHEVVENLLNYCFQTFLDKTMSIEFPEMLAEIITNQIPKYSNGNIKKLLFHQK

In the case of `Cc1c[nH]c2ccccc12`, the outcome in experiment [1], in [2], in experiment [3] and in experiment [5] was inactive. For the same compound, the Potency entry in [4], in experiment [6], in [7], in experiment [8], in [9] and in [10] was “inactive” each time. The Potency entry in experiment [11], in experiment [12], in experiment [13] and in experiment [14] was “inactive” in each case.
Consider `COc1ccc(-n2nc(C(F)F)cc2-c2ccc(S(C)=O)cc2)cc1` (stereo not drawn), for which the result in experiment [1], in experiment [2], in [15], in [3] and in [5] was inactive. Also, the Potency entry in experiment [4], in experiment [6], in experiment [7], in experiment [8], in experiment [9] and in [13] was “inactive” in each case. For the same compound, in [14], the Potency entry was “inactive”. Moreover, the Potency in [10] was 61.1 µM (active); in [11] it was 30.6 µM (active); in experiment [12], 54.5 µM (active).
For the compound `CC(C)(C)C1(CCc2ccc(Cl)cc2)CO1` (stereo not drawn), the call in [1], in experiment [2], in [15], in experiment [3] and in experiment [5] was inactive. In addition, the Potency result in [4], in experiment [6], in experiment [9], in [10], in experiment [13] and in [14] was “inactive” in each case.
Take `CC(C)(C(=O)c1cccnc1)c1cccnc1`: the fluorescence, % of fluorescein in experiment [1] was 0.0635% [at 18.6 µM]. In addition, the activity change in experiment [2] is 0.0185% [at 18.6 µM]. In experiment [3], the fluorescence, % of Rose Bengal was 0.0034% [at 18.6 µM]. Also, the fluorescence, % of fluorescent control is -0.0441% [at 18.6 µM] in experiment [4] and -0.0372% [at 18.6 µM] in experiment [6]. Besides, the fluorescence, % of fluorescein control in [5] is 0.0796% [at 18.6 µM]. The Potency entry in [7], in experiment [8], in experiment [9], in [10], in experiment [11] and in experiment [12] was “inactive” throughout. Moreover, the Potency result in [13] and in experiment [14] was “inactive” throughout.
Turning to `COC(=O)c1sccc1S(N)(=O)=O`, the compound was called inactive in experiment [1], in [2], in [15], in experiment [3] and in [5]. Moreover, the Potency entry in [4], in [6], in experiment [7], in experiment [9], in experiment [12] and in experiment [13] was “inactive” in each case.
Turning to `N[C@@H](Cc1cc(I)c(O)c(I)c1)C(=O)O`, the result in [1], in experiment [2], in experiment [15], in experiment [3] and in [5] was inactive. Also, the Potency result in [4], in [6], in experiment [7], in experiment [8], in [9] and in [10] was “inactive” each time. Besides, the Potency result in experiment [11], in experiment [12], in experiment [13] and in [14] was “inactive” throughout.
Turning to `c1ccc2sc(SSc3nc4ccccc4s3)nc2c1`, the compound was called inactive in experiment [1], in experiment [2], in experiment [15], in experiment [3] and in experiment [5]. In addition, the Potency entry in experiment [4], in experiment [6], in experiment [7], in [8], in experiment [9] and in experiment [10] was “inactive” throughout. The Potency result in experiment [11], in experiment [12] and in experiment [14] was “inactive” throughout.
As to `Nc1ccc(NC(=O)c2ccc(N)cc2)cc1`, the compound was classed as inactive in [1], in experiment [2], in experiment [15], in experiment [3], in [5] and in experiment [16]. In addition, the Potency entry in experiment [4], in experiment [6], in experiment [9], in experiment [10], in experiment [11] and in [13] was “inactive” each time. Moreover, the Potency entry in experiment [17], in experiment [14] and in experiment [18] was “inactive” in each case.
Take `CCC(CO)(CO)CO`: the compound was called inactive in experiment [1], in [2], in [15], in experiment [3], in experiment [5] and in experiment [16]. Also, the Potency entry in [4], in experiment [6], in experiment [7], in experiment [8], in experiment [9] and in experiment [10] was “inactive” in each case. The Potency entry in [13], in experiment [19], in experiment [17] and in experiment [18] was “inactive” in each case.
With `O=C(Nc1ccc(C(=O)O)c(O)c1)c1ccccc1`, the result in experiment [1], in experiment [2], in [15], in [3] and in experiment [5] was inactive. For the same compound, the Potency result in experiment [4], in experiment [6], in experiment [9], in experiment [10], in experiment [11] and in experiment [12] was “inactive” throughout. Also, the Potency result in [13] and in experiment [14] was “inactive” throughout.
`O=C(O)/C=C/c1ccc(O)c(O)c1`: the call in [1], in [2], in experiment [15], in experiment [3] and in experiment [5] was inactive. For the same compound, the Potency result in experiment [4], in experiment [6], in experiment [7], in experiment [8], in experiment [9] and in experiment [10] was “inactive” each time. Moreover, the Potency result in experiment [12], in experiment [14] and in experiment [18] was “inactive” each time. Moreover, in experiment [17], the Potency was 27.5 µM (active).
On to `COc1cc(OC)c2ccc(=O)oc2c1`, for which the call in [1], in [2], in [15], in experiment [3] and in experiment [5] was inactive. Besides, the Potency entry in [9], in experiment [13], in experiment [17], in experiment [14] and in experiment [18] was “inactive” throughout. The Potency in experiment [12] was 68.6 µM (active).
Consider `CC(C)N(C)C`, for which the result in [1], in [2], in experiment [15], in [3] and in experiment [5] was inactive. For the same compound, the Potency result in experiment [4], in [6], in experiment [7], in experiment [8], in experiment [9] and in experiment [10] was “inactive” throughout. Moreover, the Potency entry in [12], in [13] and in [14] was “inactive” throughout.
For `CC(C)COC(=O)COc1cc(Cl)c(Cl)cc1Cl`, the result in [1], in [2], in experiment [15], in experiment [3] and in experiment [5] was inactive. For the same compound, the Potency entry in experiment [4], in [6], in experiment [7], in [9], in [10] and in experiment [11] was “inactive” in each case. Besides, the Potency result in experiment [12] and in experiment [13] was “inactive” throughout.
For the compound `O=c1[nH][nH]c(=O)c2cc([N+](=O)[O-])ccc12`, the compound was classed as inactive in experiment [1], in [2], in [15], in [3] and in experiment [5]. For the same compound, the Potency result in experiment [4], in experiment [6], in [7], in experiment [8], in experiment [9] and in experiment [10] was “inactive” throughout. The Potency entry in [11], in experiment [12], in experiment [13] and in experiment [14] was “inactive” each time.
With `CCC(C)(C)C(=O)O`, the outcome in [1], in experiment [2], in experiment [15], in experiment [3], in [5] and in [16] was inactive. In addition, the Potency entry in experiment [4], in experiment [6], in [7], in experiment [8], in [9] and in [10] was “inactive” in each case. Also, the Potency result in [11], in experiment [12], in experiment [19], in experiment [14] and in experiment [18] was “inactive” throughout.
